ssDAF12 agonist – S. stercoralis DAF-12 nuclear receptor activators, primary screen, cell-based, luminescence, HEK293, GRIP1 co-expression, lit1-tk-luc | actives 1% (n = 370,000) | AID 652126, 2013 | activation, % at 6.8 µM | HEK293 ssDAF-12/GRIP1 lit1-tk-luc reporter; % of 3 µM dafachronic acid response;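 active = activation above the mean over all tested compounds plus 3 SD, cut at about 0.9% in these data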;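 also: 0% = DMSO-only wells and 100% = 3 µM delta7-dafachronic acid wells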
hcDAF12 agonist – H. contortus DAF-12 nuclear receptor activators, primary screen, cell-based, luminescence, HEK293, lit1-tk-luc reporter. HEK293 hcDAF-12 lit1-tk-luc reporter; 0% DMSO, 100% Δ7-dafachronic acid. activation, % at 6.8 µM. actives 1.4% (n = 370,000). AID 652067, 2013;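 active = activation above the mean of all tested compounds plus 3 SD, cut at about 5.5% in these data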;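 also: 100% = response to 3 µM Δ7-dafachronic acid high control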
DAX1 inh-1 – DAX1 (NR0B1) inhibitors on StAR promoter, primary screen, cell-based, luminescence, SF-1 (NR5A1), full-length DAX-1. AID 652010, 2013. HEK293T StAR-luciferase reporter, SF-1/DAX-1 repression relief. inhibition, % at 6.8 µM. actives 1.1% (n = 370,000);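 active = inhibition above the mean over all tested compounds plus 3 SD, cut at about 3.6% in these data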;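 also: 0% = DAX-1 cells with DMSO and 100% = cells lacking DAX-1 with DMSO; higher inhibition means more luminescence from relief of DAX-1 repression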
hgDAF-12 ag – H. glycines DAF-12 receptor agonists, primary screen, cell-based, luminescence, HEK293, GAL4 fusion, UAS-luciferase. Nuclear hormone receptor DAF-12 (Heterodera glycines), GAL4 fusion. HEK293 GAL4-hgDAF12 UAS-luciferase reporter, agonist luminescence; normalized to butyrate control. activation, % at 6.8 µM. actives 1.8% (n = 370,000). AID 687014, 2013;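 active = activation above a cutoff set at the mean of all screened compounds plus 3 SD, cut at about 10% in these data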;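 also: 0% = DMSO wells and 100% = sodium butyrate wells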
DAX1 inh-2 – DAX1 (NR0B1) inhibitors, primary screen, cell-based, HEK293, Gal4-DAX1, luciferase luminescence | inhibition, % at 6.75 µM | actives 0.99% (n = 340,000) | AID 504766, 2011 | Nuclear receptor subfamily 0 group B member 1 (Homo sapiens), P51843 | HEK293 Gal4-DAX1 luciferase reporter;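 active = inhibition above the mean over all tested compounds plus 3 SD, cut at about 4.2% in these data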;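 also: 0% = DAX1-transfected cells with DMSO and 100% = empty-vector control cells with DMSO; inhibition shows as a rise in luminescence from relieved DAX1 repression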
Target sequence (P51843 207-470 limits assumed): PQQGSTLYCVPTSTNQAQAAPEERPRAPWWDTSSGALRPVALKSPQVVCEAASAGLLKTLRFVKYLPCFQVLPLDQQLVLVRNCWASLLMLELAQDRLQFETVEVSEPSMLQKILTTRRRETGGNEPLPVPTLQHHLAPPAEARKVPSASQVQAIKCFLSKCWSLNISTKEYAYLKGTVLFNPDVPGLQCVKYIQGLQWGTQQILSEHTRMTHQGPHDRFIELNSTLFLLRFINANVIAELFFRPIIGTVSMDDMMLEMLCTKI
Active calls of the source: *; · = no result given; ! = not active in a repeat. The list is not random: actives were taken first. Their share in the collection is about 4.1%.

SMILES	ssDAF12 agonist	hcDAF12 agonist	DAX1 inh-1	hgDAF-12 ag	DAX1 inh-2
C=C(c1ccccc1)c1ccc(N(C)C)cc1	-1.1	-1.2	0.4	1.9	0.2
COCCNC(=O)CSc1nc2ccc(N3CCOCC3)cc2c(=O)n1CCc1ccccc1	-1.6	2.7	-0.4	1.3	-0.3
CC(=O)c1ccc(OCc2cc(C(=O)N3CC[C@@H]4CCCC[C@H]4C3)no2)cc1	0.1	1.5	1.2	10.0	1.2
COc1cccc(-c2nc(NCc3cccnc3)c3ccccc3n2)c1O	-0.3	5.9*	-0.2	3.3	-0.1
NC(CSC(c1ccccc1)(c1ccccc1)c1cccc2ccccc12)C(=O)O (stereo not drawn)	·	·	·	·	4.5*
CCOc1ccc(CC(=O)C2C(=O)CC(C)(C)CC2=O)cc1OCC	-0.1	0.0	0.6	-0.7	4.4*
CCCN1CC(=O)N2[C@H](C[C@@]3(n4ccc5ccccc54)c4ccccc4N(S(=O)(=O)c4ccccc4)[C@@H]23)C1=O	-0.8	-1.1	-0.3	0.6	·
CC(NC(=O)CCc1nnc(C2(c3ccc(Cl)cc3)CCC2)o1)C1CC1 (stereo not drawn)	0.2	0.3	0.2	2.8	4.4*
O=C(NCCc1ccccc1)Nc1ccc(Cl)cc1	0.7	3.8	2.9	12.9*	1.7
COc1ccc2c(c1)NC(=O)CC(c1ccccc1)=N2	-1.7	-0.7	0.4	6.4	0.7
Cc1cccc2sc(NNC(=O)c3cc(=O)c4ccccc4o3)nc12	1.4*	6.0*	1.1	4.4	-0.4
CCOC(=O)N[C@@H](CC(C)C)C(=O)N1CCC[C@H]1C(=O)NCc1ccccc1	-0.9	-1.5	0.9	-1.1	·
CCOCCCNC(=O)c1cc2c(-c3ccc(Cl)cc3)nn(C)c2s1	-1.3	4.7	-1.1	1.6	-1.6
Nc1c(Cl)ncnc1N/N=C/c1ccccn1	-1.0	-3.2	-2.6	-3.7	·
COc1ccc(N2C(=O)CCC2(C#N)c2ccc(Br)cc2)cc1 (stereo not drawn)	-1.6	-0.8	-0.3	-0.3	-0.4
CCc1cc(C(=O)NNC(=S)Nc2ccccc2C)cs1	-0.1	2.2	3.6*	11.7*	1.7
Cc1nc(SCC(=O)c2cc3ccccc3oc2=O)c(C#N)c(C)c1C(=O)Nc1ccccc1	1.1*	1.4	0.5	1.7	·
COc1ccc(C(=O)N[C@H](C(=O)NCCc2ccc3c(c2)OCCO3)C(C)C)cc1	-1.6	0.1	-1.7	-0.1	-0.4
O=C(NN=Cc1ccccc1Cl)C(=O)Nc1cccc(C(F)(F)F)c1	-0.9	-0.9	0.3	-0.8	·
CC(c1c(O)c2ccccc2[nH]c1=O)C1(C)CCC(O)C(C)(C)O1 (stereo not drawn)	-1.2	0.7	1.0	-0.8	-0.1
Cc1ccc(C2=NNC(=Nc3ccc(F)cc3)SC2)cc1	-0.6	5.7*	0.4	10.9*	0.2
Cc1c(C(=O)NCCc2ccccc2)oc2ccc(S(=O)(=O)N3CCOCC3)cc12	-1.2	-3.2	-0.5	1.4	-0.1
O=C(Oc1cccc2ccccc12)c1ccccc1	-1.2	0.1	1.8	3.3	7.1*
O=C(N/N=C1\CCc2ccccc21)c1ccncc1	-0.8	1.9	0.1	6.1	-0.1
O=C(N/N=C/c1cc2c(cc1Br)OCO2)c1c[nH]c2ccccc12	0.2	4.1	0.8	10.5*	5.4*
SMILES	ssDAF12 agonist	hcDAF12 agonist	DAX1 inh-1	hgDAF-12 ag	DAX1 inh-2
Cc1cc(NC(=O)Cn2cc([N+](=O)[O-])cn2)no1	-1.4	1.0	-0.2	-1.3	4.7*
CC(=O)Nc1ccc2ccccc2c1	·	·	·	·	0.2
Cc1ccc(NC(=O)CCCC(=O)O)c(-c2nc3ccccc3[nH]c2=O)c1	0.9*	2.0	0.4	-0.5	0.6
Cc1ccc(NC(=S)N=Nc2c(O)[nH]c3ccccc23)cc1	-1.9	-0.4	-1.4	-4.2	0.0
CSc1n[nH]c(=O)n1C1CCCCC1	-0.9	1.2	-0.5	-0.3	6.0*
Cc1cc(C(=O)Nc2ccc(S(=O)(=O)N3CCCC3)cc2)no1	-0.9	-1.4	0.8	1.1	-0.7
Cc1c(C(=O)N2CCN(C)CC2)oc2ccc(Br)cc12	-1.0	1.5	0.6	3.6	5.0*
CCn1c(SCC(=O)N2CCCCCC2)nc2c([nH]c3ccccc32)c1=O	-0.1	5.3	0.9	0.6	0.1
CC(C)(C)c1ccc(OCc2nc(-c3ccccn3)no2)c(Br)c1	0.1	3.0	3.2	11.1*	2.1
O=C(N/N=C/c1cccs1)c1cc(-c2cccc3ccccc23)n[nH]1	-1.3	0.2	0.1	10.5*	0.5
Cc1c(OCC(=O)N[C@@H](Cc2ccccc2)C(=O)O)ccc2c3c(c(=O)oc12)CCC3	-1.1	-2.2	-0.4	0.1	1.6
O=C1N=C(N2CCCCC2)S/C1=C\c1ccccc1F	-0.6	0.3	0.2	4.4	4.3*
CCOc1ccc(N2CC(C(=O)NCCc3ccccc3)CC2=O)cc1 (stereo not drawn)	0.0	-1.7	-0.9	-2.5	-0.2
C=CCN=C1NC(c2ccc(Cl)cc2)C(C(=O)OC)=C(C)N1C (stereo not drawn)	-1.2	0.8	1.6	1.8	·
CNC(=S)NNC(=O)c1oc2nc(-c3ccccc3)cc(C)c2c1N	-0.1	6.1*	0.8	1.0	1.8
COc1cc(/C=C/CO)ccc1O[C@@H]1O[C@H](CO)[C@@H](O)[C@H](O)[C@H]1O	-1.3	0.8	0.5	-2.3	4.7*
Cc1ccnc(NC(=S)N2CCC(Nc3cccc(C(F)(F)F)c3)CC2)c1	-1.0	-1.9	·	3.3	·
COc1ccc(COc2cccnc2N)cc1	-1.0	1.6	0.8	3.3	1.8
COc1ncccc1-c1nnn(-c2ccccc2Br)n1	-0.8	1.8	0.1	1.2	0.5
O=C(Nc1ccc(C(=O)c2ccccc2)cc1)c1ccccc1	-1.1	0.4	0.5	11.2*	1.2
Cc1[nH]n(-c2ccccc2)c(=O)c1C(c1cccc([N+](=O)[O-])c1)c1c(C)[nH]n(-c2ccccc2)c1=O	0.8	6.7*	-0.1	3.5	-0.4
COc1ccc(CN2CCC(CNC(=O)NC3CCC(C)CC3)CC2)cc1 (stereo not drawn)	-0.5	-0.2	1.2	5.6	·
